The values below come from PMC7819943, “Rice protein-binding microarrays: a tool to detect cis-acting elements near promoter regions in rice”.

Over roughly 39,000 sequences, “fluorescence intensity (a.u.)” has its median near 4,300; the highest 2% begin near 39,000. The full list was thinned out, with the highest values kept by preference.

For this experiment, the target named is T1, OsSMF1 (Oryza sativa, UniProt Q6ZLB0 1-436).
T1 sequence: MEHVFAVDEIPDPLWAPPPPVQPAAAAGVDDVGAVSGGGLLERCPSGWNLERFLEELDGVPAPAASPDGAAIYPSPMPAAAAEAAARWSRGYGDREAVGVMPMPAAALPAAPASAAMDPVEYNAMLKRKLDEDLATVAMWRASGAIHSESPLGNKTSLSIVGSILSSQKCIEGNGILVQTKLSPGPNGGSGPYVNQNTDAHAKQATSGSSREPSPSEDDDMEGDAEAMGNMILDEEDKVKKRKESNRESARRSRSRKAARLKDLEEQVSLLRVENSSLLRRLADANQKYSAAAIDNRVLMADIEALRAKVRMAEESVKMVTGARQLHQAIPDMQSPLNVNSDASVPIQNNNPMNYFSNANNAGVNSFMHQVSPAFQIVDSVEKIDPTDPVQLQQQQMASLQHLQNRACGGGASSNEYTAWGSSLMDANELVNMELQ
Briefly: protein-binding microarray (RPBM); PBS, 2% BSA, 51.3 ng/ul salmon testes DNA, 50 uM zinc acetate, 200 nM TF, 25 C, 1 h; high values mean tight binding. The conditions noted are these: protein: recombinant; tags: N-terminal polyhistidine and DsRed monomer fusion (pET32a); chain copies: 2; label: CyDye5-dUTP incorporated in the synthesized complementary strand; 3' TTTTT single-stranded linker to array surface; dsDNA, one strand shown. The method, boiled down: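 Per-feature fluorescence intensity (arbitrary units), read on an Axon 4000B scanner, is the binding signal. Transcription factors carrying an N-terminal polyhistidine tag and DsRed fusion were expressed in E. coli BL21-CodonPlus and purified on Ni–NTA. A custom Agilent array, made double-stranded by primer extension with Cy5-dUTP and blocked with 2% BSA, was incubated with 200 nM protein in PBS, 2% BSA, salmon testes DNA and 50 µM zinc acetate at 25 °C for 1 h and then washed.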
With “TTCTTCGAGGACCACATGCGTGAGTGGATGACGGAGTTCCCGGAGTCACCTAGTGCAG”, the binding signal is 3950 fluorescence intensity (a.u.). In the case of “TTAATTATTAAATTCTTTTCACTGTCTACTACTTGTTCCGCGGAGTCACCTAGTGCAG”, the binding signal was 22300 fluorescence intensity (a.u.). The figure for “TGGAGGTTATGAATCATACTCGGACGATAGTTAAGGGAGTCGGAGTCACCTAGTGCAG” is 49700 fluorescence intensity (a.u.); for “GCGGAAAGGGAAAGGCCCGACGAATGGGAGGAATCATATACGGAGTCACCTAGTGCAG” it is 40300 fluorescence intensity (a.u.); for “CGGCATTATATACTAAAGAAAATGGAGGGAGTAGGAATCACGGAGTCACCTAGTGCAG” it is 28700 fluorescence intensity (a.u.). As to “CTGACGAATATACAGGAGGGAACCGAATGGCGCGCAATTGCGGAGTCACCTAGTGCAG”, the binding signal was 21700 fluorescence intensity (a.u.). For the sequence “GTTTTATGGTTGGAGGTCATGAATCATACTCGTGTCATAGCGGAGTCACCTAGTGCAG”, the binding signal was 7410 fluorescence intensity (a.u.). Consider “TTTGTGGTTGGAGGTTATGAATCATACTCGAGGCATAGTTCGGAGTCACCTAGTGCAG”, for which the binding signal is 22000 fluorescence intensity (a.u.). The figure for “AGATTAGGTTGCTGTAGCCATGACTGTGAGTTGTGACTAGCGGAGTCACCTAGTGCAG” is 4030 fluorescence intensity (a.u.); for “TGTATGGGCCTTACGTCAGCACGGCCCAGTTGCTGGTTTTCGGAGTCACCTAGTGCAG” it is 17700 fluorescence intensity (a.u.); for “TCACCTCCACCACCGTTGACGATGACACGCGGTGCGTCGCCGGAGTCACCTAGTGCAG” it is 4250 fluorescence intensity (a.u.). For “AACTAATGAATAGTGTGACGTATTGCCGAAATTTCTCAACCGGAGTCACCTAGTGCAG”, the binding signal is 7380 fluorescence intensity (a.u.). The figure for “TGTGAATTGCATCAACCGAAAAGTAGATATTGGAGTATTTCGGAGTCACCTAGTGCAG” is 65500 fluorescence intensity (a.u.). In the case of “ACATTTATTGCATCATTACATTCTGAAGTAATTTCAACATCGGAGTCACCTAGTGCAG” it was 3470 fluorescence intensity (a.u.); in that of “ACCTACATGTGCGTAATATTCGTGGACACCAGGATTTAAACGGAGTCACCTAGTGCAG”, 3510 fluorescence intensity (a.u.); in that of “TTGTATTTTGGAAATATGACGCATTAGATGTTTTATATATCGGAGTCACCTAGTGCAG”, 3570 fluorescence intensity (a.u.). The figure for “TATGAGTATCCTATATACATATATATACATATATATATACCGGAGTCACCTAGTGCAG” is 27300 fluorescence intensity (a.u.); for “GTTGAGGTCTCGCGCTCCCGTCCTCGTCTCGTCCTCTCCCCGGAGTCACCTAGTGCAG” it is 21500 fluorescence intensity (a.u.); for “TATGAGGGTATCAGGGTCGTTGAGGTCTCTCCTCCTACACCGGAGTCACCTAGTGCAG” it is 41000 fluorescence intensity (a.u.). With “TCACGCTCTCAACGCTGCTGTGTCACGTCACGTCACGCGCCGGAGTCACCTAGTGCAG”, the binding signal is 16400 fluorescence intensity (a.u.).

As for “TTTCAACAGATATTTTATTGTGACGTTGCAATTACTAAAACGGAGTCACCTAGTGCAG”, the binding signal is 4950 fluorescence intensity (a.u.). The figure for “TGAAAATATATTCAATTATTGATTCGATAAAACTAATTTACGGAGTCACCTAGTGCAG” is 3460 fluorescence intensity (a.u.); for “CTAAAACAGGCGAGTAGGATATACTACCTTCAATTATATTCGGAGTCACCTAGTGCAG” it is 40600 fluorescence intensity (a.u.). Consider “TCAACCGTATCTGACGCCTGCATTTCCTCTACCAGCCAAGCGGAGTCACCTAGTGCAG”, for which the binding signal was 4010 fluorescence intensity (a.u.). The figure for “CTAAAACTCAACATATAAACATGCCACCTCATCATCTATACGGAGTCACCTAGTGCAG” is 7400 fluorescence intensity (a.u.). In the case of “AAATAGCCAAGCCATATCATCTCATCCATATCATAATCGGCGGAGTCACCTAGTGCAG” it was 3200 fluorescence intensity (a.u.). In the case of “CATCCTAACGGATTATTCTCTCAACCCCACGAACCATTCACGGAGTCACCTAGTGCAG” it was 19200 fluorescence intensity (a.u.). As for “TATGAAATATCCCATCCTATCATAGATTATTATATTACGACGGAGTCACCTAGTGCAG”, the binding signal was 26400 fluorescence intensity (a.u.). For “GCAACATAACCCATCCTAGATTGCTATATATTGGGACGAACGGAGTCACCTAGTGCAG”, the binding signal was 65500 fluorescence intensity (a.u.).

“CAGGCCGGAAACCGGCCGAGCCCACCCATTAGAAAGGACGCGGAGTCACCTAGTGCAG”: the binding signal is 22900 fluorescence intensity (a.u.). For “CACTCAAAATCTCTTTCGTGTCCACCTCACCTTGCACCACCGGAGTCACCTAGTGCAG”, the binding signal was 4870 fluorescence intensity (a.u.). The figure for “TCCCGTCTCGGCTCCTTGCGCCATCGTCGACAGGGGAGGGCGGAGTCACCTAGTGCAG” is 3540 fluorescence intensity (a.u.); for “GATGGGCCCACCCGTCATCCACACGAGGGCCACGCCTTGCCGGAGTCACCTAGTGCAG” it is 3380 fluorescence intensity (a.u.). Consider “GGCCTTGCCACGAGCCCACGAGAGGTTTGGTTGATGGGCCCGGAGTCACCTAGTGCAG”, for which the binding signal is 46500 fluorescence intensity (a.u.). In the case of “ACGAGCCCACGAGGTTGATGACGACGAAGCCGAAGAGTTGCGGAGTCACCTAGTGCAG” it was 4660 fluorescence intensity (a.u.). The figure for “CCACCATGGCATGCCACGTCAACACACAGAGTGGGTTGGACGGAGTCACCTAGTGCAG” is 17900 fluorescence intensity (a.u.); for “CAAATGCAGAAAAGATAATCTCCTTTCTCTCTCTATTAAACGGAGTCACCTAGTGCAG” it is 31100 fluorescence intensity (a.u.). The figure for “TCACACCCCATCTATGTTGTCGCTCCACATAGGCTAGGCCCGGAGTCACCTAGTGCAG” is 3260 fluorescence intensity (a.u.). As to “TTGTTCCTTGCTAATATATTGACGTGTAATTCTTTTATGCCGGAGTCACCTAGTGCAG”, the binding signal was 9690 fluorescence intensity (a.u.). The figure for “TGGTACAAGGATTTGTCCTGTCAACATGGCAATCCTCTGCCGGAGTCACCTAGTGCAG” is 3360 fluorescence intensity (a.u.); for “TCCACCGTCTGCTACTGCTAGCGTGCTACTGTCTCGCTGACGGAGTCACCTAGTGCAG” it is 3350 fluorescence intensity (a.u.); for “GCAACCACCGTGACGCCGCCGCGCGCCCACTGGAACACGTCGGAGTCACCTAGTGCAG” it is 5010 fluorescence intensity (a.u.). In the case of “GCGCTGACGTGTCGCTATCCTACTGGAACACACCACGTCACGGAGTCACCTAGTGCAG” it was 46500 fluorescence intensity (a.u.).
